About 1,700 (0.5%) of roughly 340,000 compounds were called active. This is one part of a sample in which actives are shown more often than they occur. Unmarked numbers belong to inactive results. Cut-off read from the data, not from the text of the source: active = inhibition above about 40%; inactive = the rest.

In this assay the target is Cysteine protease ATG4B (Homo sapiens) (UniProt Q9Y4P1). Put plainly: ATG4B protease inhibitors, primary screen, biochemical, fluorescence, uHTS (AID 504462). The settings on record: ATG4B cleavage of LC3-PLA2, NBD-HPC fluorescence, 1 h; at 8.33 µM; active compounds read high.
Sequence of Cysteine protease ATG4B (Homo sapiens) (Q9Y4P1 whole entry, looked up): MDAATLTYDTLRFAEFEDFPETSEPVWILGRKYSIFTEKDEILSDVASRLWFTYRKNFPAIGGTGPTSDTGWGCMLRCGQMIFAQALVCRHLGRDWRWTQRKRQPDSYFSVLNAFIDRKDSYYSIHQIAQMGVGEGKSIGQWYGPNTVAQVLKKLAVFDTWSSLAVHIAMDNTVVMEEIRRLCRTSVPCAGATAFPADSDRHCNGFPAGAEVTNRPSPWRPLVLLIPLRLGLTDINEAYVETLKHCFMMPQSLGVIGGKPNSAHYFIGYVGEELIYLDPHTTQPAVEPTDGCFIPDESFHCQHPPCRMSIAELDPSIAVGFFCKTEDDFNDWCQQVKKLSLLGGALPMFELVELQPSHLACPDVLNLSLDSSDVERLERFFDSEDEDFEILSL
What is called inhibition is the relative decrease from the control value, in per cent. As to `CC(=O)C1(C)N(O)C(C)(C)C(c2cccs2)=[N+]1[O-]` (centres undefined), the inhibition was 6.58%. Take `Cc1ccccc1/C=C\c1nc(O)c([N+](=O)[O-])c(=O)[nH]1`: the inhibition is 4.7%. For the molecule `CCOc1ccc(NC(=O)CSc2nc3c(c(=O)n2-c2ccccc2OC)SCC3)cc1`, the inhibition was -6.73%. `COc1cccc(/C=N/Nc2ccc(S(=O)(=O)Nc3ccccc3C(=O)O)cc2[N+](=O)[O-])c1O`: the inhibition was 42.3% (active). For the molecule `CCOC(=O)C1=C(C)c2ccccc2OC1(C)C(=O)OCC` (centres undefined), the inhibition was 2.41%. For the molecule `O=C(COc1cc(Cl)c(Cl)cc1Cl)NC(=O)NC1CCCC1`, the inhibition was -1.73%.

With `O=C(C1CCN(S(=O)(=O)Cc2ccccc2)CC1)N1CCCc2ccccc21`, the inhibition was 13.8%.

As to `Cc1c(NC(=O)CCCOc2ccccc2)cccc1[N+](=O)[O-]`, the inhibition is -6.83%. In the case of `COc1ccc(CNC(=O)C2(CC3CC(c4ccccc4)=NO3)CCN(C(=O)c3cccc(O)c3)CC2)cc1` (centres undefined) it was -7.3%; in that of `Cc1cc(C)n(-c2nnc(C)n2NC(=O)c2cccc(Cl)c2)n1`, -11.2%; in that of `COc1cccc(-c2coc3cc4oc(=O)c(CC(=O)O)c(C)c4cc23)c1`, 2.29%.

In the case of `CC(=O)NC1(c2cccc(F)c2)CCN(CC(=O)NC(C)C)CC1`, the inhibition is -3.58%. As to `Cc1ccc(C2=Nc3c(ccc4ccccc34)C(c3ccncc3)=NN2)cc1`, the inhibition was 60.3% (active). As for `COc1ccc(C)cc1S(=O)(=O)N(CC(=O)Nc1cccc([N+](=O)[O-])c1)c1ccc(C)cc1`, the inhibition is 88.8% (active). For `CCN1CCN(c2c(Cl)cccc2NC(=O)c2ccc(Br)o2)CC1`, the inhibition was 56.4% (active).

On to `CCOC(=O)N1CCC(NC(=O)Cn2cc3c(n2)CCCCC3)CC1`, for which the inhibition was -3.87%. As for `CN1C(=O)[C@H]2[C@@H](C3CC3)N3C(=O)CN(Cc4ccccc4)C(=O)[C@@]3(C)[C@H]2C1=O`, the inhibition is 0.76%. In the case of `O=C(NCCS(=O)(=O)c1ccc(Br)cc1)c1ccccc1Cl`, the inhibition was 4.71%. In the case of `CCN(CC)S(=O)(=O)c1ccc2c3c(cccc13)C(=O)S2` it was -12.5%.

With `COC(=O)c1c(NC(=O)COC(=O)[C@@H](NS(=O)(=O)c2ccccc2)C(C)C)sc2c1CCC2`, the inhibition is 71% (active).

`CCOc1ccccc1Nc1ccc(C(=O)O)cc1[N+](=O)[O-]`: the inhibition is -16.2%. For the molecule `COc1ccc(C(=O)NC(C)Cn2nc(C)cc2C)cc1OC1CCN(C(C)=O)CC1` (centres undefined), the inhibition was 3.85%.

For the molecule `NS(=O)(=O)c1ccc(CCNc2nc(C(F)(F)F)nc3ccccc23)cc1`, the inhibition was -2.12%. `O=C(Nc1cccc(Cl)c1N1CCOCC1)c1cccnc1`: the inhibition was -5.52%. In the case of `COc1ccc2c(c1)CCc1c(C(=O)N3CCc4ccccc4C3)noc1-2`, the inhibition was 55.6% (active). As to `O=C1/C(=C/c2cccs2)CCc2ccccc21`, the inhibition was 15.7%. In the case of `COC(=O)Cc1ccc(NC(=S)NCc2ccccc2)cc1` it was 8.5%; in that of `Cn1cccc1/C=C1\SC(=S)N(NC(=O)c2ccc(Cl)cc2)C1=O`, 11.7%. Regarding `O=C(Nc1cccc(F)c1)NC1CCCCCCC1`, the inhibition is 14.1%. In the case of `Cc1ccccc1-n1c(C)cc(/C=C2\NC(=O)NC2=O)c1C`, the inhibition was -2.07%. Turning to `CC1CC(C)CN(C/C=C/c2ccccc2[N+](=O)[O-])C1` (centres undefined), the inhibition was 11.3%. As to `COCC(C)n1c(SCC(=O)NC2CCCCC2C)nc2ccccc2c1=O` (centres undefined), the inhibition was -0.82%. In the case of `Cc1c(N=Nc2ccc(N(C)C)cc2)c(=O)n(-c2ccccc2)n1C` it was -2.28%.

For the molecule `CCOC(=O)c1c(-c2ccccc2)oc2ccc(OCC(=O)NN)cc12`, the inhibition was -2.49%. Take `CCN=C1S/C(=C\c2cc(Br)ccc2OCC(=O)OCC)C(=O)N1CC`: the inhibition was -7.54%. With `Cc1c(NC(=S)NCc2ccc(F)cc2)cccc1[N+](=O)[O-]`, the inhibition is 77.1% (active). As for `CCCc1[nH]nc2c1C(c1ccc(Br)s1)C(C#N)=C(N)O2` (centres undefined), the inhibition is -2.42%. Consider `CCCC1=Nc2cc(C(=O)NCc3ccco3)ccc2Sc2ccccc21`, for which the inhibition was 40.2% (active). With `CC(=O)Nc1ccc(NC(=O)CSc2nnnn2-c2ccccc2F)cc1`, the inhibition is 2.29%. Regarding `CCCc1nc2c(c(=O)c3ccccc3n2C)c(=O)n1C1CCCCCC1`, the inhibition was 41.3% (active). Under `CN1CCN(Cc2nc3cc(NC(=O)COc4ccc([N+](=O)[O-])cc4)ccc3n2C)CC1` stands -4.73%; under `NS(=O)(=O)c1ccc(NC(=S)Nc2ccc(Br)c(Cl)c2)cc1`, 1.95%. Turning to `Nc1c(Cl)cc(-c2csc(N3CCCC3c3nc4cc(Cl)c(Cl)cc4n3CCOCCO)n2)cc1Cl` (centres undefined), the inhibition was -22.9%. In the case of `Cn1c2ccccc2c2c(C(=O)N3CCN(c4ccc(F)cc4)CC3)cn(C3CCCC3)c(=O)c21` it was -29.5%. Take `COc1cc(C)c(S(=O)(=O)N2CCOCC2)c(C)c1C`: the inhibition was -9.43%. Under `CC(=O)c1c(C)n(-c2ccc(N(C)C)cc2)c2ccc(OCC(N)=O)cc12` stands 82.1% (active); under `CC(=O)NC(NC(=S)Nc1c(C)n(C)n(-c2ccccc2)c1=O)C(Cl)(Cl)Cl` (centres undefined), -9.32%. Under `O=C1C[C@@H]2c3c(cccc3CN1Cc1ccccc1)C[C@@H](O)[C@H]2O` stands 0.85%; under `COc1ccc(C(CNCC(=O)Nc2ccccc2F)N(C)C)cc1` (centres undefined), 9.81%. Consider `CCN(CC)S(=O)(=O)c1ccc(N(C)Cc2ccc(C(F)(F)F)cc2)nc1`, for which the inhibition was -7.77%. With `C/C=N/NC(=O)CCCC(=O)N/N=C/C`, the inhibition is -3.09%. Turning to `CSC1=NCCN1C(=O)Cc1cccc2ccccc12`, the inhibition was -4.14%.

For `Fc1ccccc1CNC(=S)Nc1ccc(Cl)cc1`, the inhibition is 23.2%. With `CC1=C/C(=N\S(=O)(=O)c2ccccc2)C(C(C)C)=CC1=O`, the inhibition was 66% (active). Take `CSc1nc(-c2ccco2)nn1C(=O)c1ccccc1Cl`: the inhibition is 0.74%. Regarding `N#CCC(=O)N/N=C/c1cn(Cc2ccc3ccccc3c2)c2ccccc12`, the inhibition is -9.5%. On to `O=C(Nc1ccn(CCCNCc2ccc3[nH]ccc3c2)c(=O)n1)OCc1ccccc1`, for which the inhibition is -8.68%. With `CC1CCN(CC(=O)c2c[nH]c3ccccc23)CC1`, the inhibition is -5.44%.

As to `CCCCn1c(N)c(N(CC)C(=O)c2ccccc2C(F)(F)F)c(=O)[nH]c1=O`, the inhibition is 1.66%.

Turning to `Cc1ccc(CNC(=O)c2cccnc2Cl)cc1`, the inhibition is -10.1%.

Turning to `CC1(C)CC(=O)C=C(NCCCN2CCCC2=O)C1`, the inhibition was 2.66%. In the case of `O=C(O)C(c1ccccc1)N1C(=O)/C(=C\c2ccc(-c3cccc(Cl)c3)o2)SC1=S` (centres undefined), the inhibition is 59.4% (active). Consider `COc1ccc(S(=O)(=O)Nc2cc(C)on2)cc1NC(C)=O`, for which the inhibition is -6.89%. Under `O=C1N=C(N2CCc3ccccc3C2)S/C1=C\c1ccc(O)cc1` stands 67.7% (active).

`Cc1ccc(N=C2NC(=O)/C(=C/C=C/c3ccco3)S2)cc1C`: the inhibition was 47.9% (active).

For the molecule `O=C(Nc1ccc(F)c(Cl)c1)C1CCN(S(=O)(=O)c2cccnc2)CC1`, the inhibition is -11.3%. In the case of `C/C(=N\NC(=O)CSc1nc2ccccc2c(=O)n1-c1ccccc1C)c1cccs1`, the inhibition is 8.49%. Consider `Cn1c(=O)c2c(SCC(=O)N3CCOCC3)nc(C3CC3)nc2n(C)c1=O`, for which the inhibition is -4.88%.

As to `CCc1c(O)cc2n(c1=O)-c1ccccc1C2(C)C`, the inhibition was -8.25%. With `COc1ccc(NC(=O)C(CC(C)C)NS(=O)(=O)c2ccc3c(c2)CCN3C(C)=O)cc1OC` (centres undefined), the inhibition was -5.12%. As for `Cc1cccc(NC(=S)NCCc2ccc(F)cc2)c1C`, the inhibition was 20.9%.

Consider `O=C(CNC(=O)c1ccc(Br)o1)NCC1CCCO1` (centres undefined), for which the inhibition was -6.66%. Under `Cc1nn(Cc2ccccc2Cl)c(C)c1NC(=O)Cn1nc([N+](=O)[O-])c(Cl)c1C` stands -0.32%; under `O=C(c1cn2ccccc2n1)N1CCc2c([nH]c3ccccc23)C1c1ccccn1` (centres undefined), -13.7%. For `O=C(CN1C(=O)C2C3C=CC(C3)C2C1=O)NCC1COc2ccccc2O1` (centres undefined), the inhibition is 0.03%.

As for `COc1ccc(/C=C2\SC(=O)N(CCC(=O)NCCCn3ccnc3)C2=O)cc1`, the inhibition is 3.21%. In the case of `O=C(Nc1cc(S(=O)(=O)Nc2ccc(Cl)cc2)ccc1O)c1ccc(F)cc1F`, the inhibition is 13.4%. `CCC(C)(C)n1nnnc1C(c1cccs1)N1CCN(c2nc3ccccc3s2)CC1` (centres undefined): the inhibition is 1.17%. Under `COCCCNC(=S)NC(=O)c1ccc([N+](=O)[O-])cc1` stands -7.22%; under `CC(C)Cc1ccc(C(C)C(=N)N)cc1` (centres undefined), 8.66%; under `NC(=O)C1CCN(C(=O)c2ccc(F)c(S(=O)(=O)N3CCOCC3)c2)CC1`, 0.71%. As for `COc1cc(/C=C/C(=O)O)cc(S(=O)(=O)Nc2ccccc2SC)c1OC`, the inhibition was -3.57%. As to `COc1cnc(-c2ccccn2)nc1Oc1ccc(C(C)(C)C)cc1`, the inhibition was 59.3% (active).

Regarding `Cc1cnc(C(=O)N2CCCC(N3CCN(c4ccccc4F)CC3)C2)cn1` (centres undefined), the inhibition was 8.65%. For `O=C(CSc1nnnn1C1CCCC1)Nc1ccc2c(c1)OCCO2`, the inhibition is -5.58%.

For `Cc1nn(-c2ccccc2)c(C)c1/C=N/NC(=O)CSc1nc2ccccc2c(=O)n1-c1ccccc1`, the inhibition was 45.1% (active). Take `Cc1ccc(-n2c(SCC(=O)N/N=C/C=C/c3ccccc3[N+](=O)[O-])nc3ccccc3c2=O)cc1`: the inhibition was 54.4% (active). On to `CC(OC(=O)c1ccc(-n2cnnn2)cc1)C(=O)NCc1ccccc1` (centres undefined), for which the inhibition was -0.42%.

On to `COC(=O)N/N=C/c1cn(CCCOc2ccc(C)cc2)c2ccccc12`, for which the inhibition was 40.3% (active).

As to `S=C(NCCc1ccccc1)NCC1CCCO1` (centres undefined), the inhibition is -7.53%. `COC(=O)[C@@H](NC(=O)NCc1cccc(OC)c1)C(C)C`: the inhibition was -0.62%.

Regarding `Cc1cccc(C)c1OCC(=O)NC(Cc1c[nH]c2ccccc12)C(=O)O` (centres undefined), the inhibition is 2.14%. `c1ccc(C2=Nc3cccc4cccc(c34)N2)cc1`: the inhibition was 56.3% (active). In the case of `CCc1ccc(-n2c(SCc3cc(=O)n4cc(Br)ccc4n3)nc3[nH]ncc3c2=O)cc1`, the inhibition was -11.3%.
